Source: PubChem BioAssay AID1159580 (chemical genetic matrix, 2015)
The campaign covered roughly 5,500 compounds. About 2,000 (36%) were called active. About 18% were inconclusive and are not listed. No stated cut-off is given here; in the data, active means normalized growth mostly below about 0.91 (no sharp cut-off); inconclusive means no clear call, values can overlap the other calls; inactive means mostly above about 0.92. The list shows a part of the results.

Assay: chemical genetic growth profiling, strain panel (AID 1159580);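 further: tested at 20 µM; growth read once vehicle control cultures reached saturation at 30 °C; 1 = growth at the plate median or of vehicle wells; lower values mean less growth of the strain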
Settings: growth OD

Measured: normalized growth

CC(N)CCCC(C)(C)O (centres undefined)
inactive: S. cerevisiae deletion strains, locus YJR066W, strain TOR1, active compounds read low 1.01 | S. cerevisiae deletion strains, locus YKL009W, strain mrt4, active compounds read low 0.985 | S. cerevisiae deletion strains, locus YKL068W, active compounds read low 0.995 | S. cerevisiae deletion strains, locus YKL085W, strain MDH1 (second series), active compounds read low 0.995 | S. cerevisiae deletion strains, locus YKL085W, strain MDH1, active compounds read low 0.995 | S. cerevisiae deletion strains, locus YKL160W, strain elf1, active compounds read low 0.991 | S. cerevisiae deletion strains, locus YKL190W, strain CNB1, active compounds read low 0.995 | S. cerevisiae deletion strains, locus YKR001C, strain vps1, active compounds read low 0.99 | S. cerevisiae deletion strains, locus YKR026C, strain gcn3, active compounds read low 0.956 | S. cerevisiae deletion strains, locus YKR091W, strain srl3, active compounds read low 0.977 | S. cerevisiae deletion strains, locus YLL001W, strain dnm1, active compounds read low 0.974 | S. cerevisiae deletion strains, locus YLL026W, active compounds read low 0.979 | S. cerevisiae deletion strains, locus YLL041C, strain sdh2, active compounds read low 0.968 | S. cerevisiae deletion strains, locus YLR027C, strain aat2, active compounds read low 0.99 | S. cerevisiae deletion strains, locus YLR039C, strain RIC1, active compounds read low 1.01 | S. cerevisiae deletion strains, locus YLR058C, strain SHM2, active compounds read low 1.01 | S. cerevisiae deletion strains, locus YLR102C, strain apc9, active compounds read low 1.01 | S. cerevisiae deletion strains, locus YLR113W, strain HOG1, active compounds read low 0.988 | S. cerevisiae deletion strains, locus YLR221C, strain rsa3, active compounds read low 0.982 | S. cerevisiae deletion strains, locus YLR258W, strain gsy2, active compounds read low 0.982 | S. cerevisiae deletion strains, locus YLR262C, strain YPT6 (second series), active compounds read low 0.995 | S. cerevisiae deletion strains, locus YLR262C, strain YPT6, active compounds read low 1.03 | S. cerevisiae deletion strains, locus YLR268W, strain sec22, active compounds read low 0.999 | S. cerevisiae deletion strains, locus YLR320W, strain mms22, active compounds read low 1.01 | S. cerevisiae deletion strains, locus YLR330W, strain CHS5, active compounds read low 1.01 | S. cerevisiae deletion strains, locus YLR342W, strain FKS1 (second series), active compounds read low 1.04 | S. cerevisiae deletion strains, locus YLR342W, strain FKS1, active compounds read low 0.982 | S. cerevisiae deletion strains, locus YLR357W, strain rsc2, active compounds read low 0.981 | S. cerevisiae deletion strains, locus YLR370C, strain arc18, active compounds read low 0.988 | S. cerevisiae deletion strains, locus YLR371W, strain rom2, active compounds read low 0.991 | S. cerevisiae deletion strains, locus YLR384C, strain iki3, active compounds read low 0.985 | S. cerevisiae deletion strains, locus YLR418C, strain cdc73, active compounds read low 1.05 | S. cerevisiae deletion strains, locus YML016C, strain PPZ1, active compounds read low 1 | S. cerevisiae deletion strains, locus YML032C, strain rad52, active compounds read low 0.986 | S. cerevisiae deletion strains, locus YML120C, strain ndi1, active compounds read low 0.981 | S. cerevisiae deletion strains, locus YML124C, strain tub3, active compounds read low 1.01 | S. cerevisiae deletion strains, locus YMR058W, strain fet3, active compounds read low 0.974 | S. cerevisiae deletion strains, locus YMR078C, strain ctf18, active compounds read low 1.01 | S. cerevisiae deletion strains, locus YMR125W, strain sto1, active compounds read low 0.957 | S. cerevisiae deletion strains, locus YMR129W, active compounds read low 0.978 | S. cerevisiae deletion strains, locus YMR205C, strain PFK2, active compounds read low 1.01 | S. cerevisiae deletion strains, locus YMR223W, strain ubp8, active compounds read low 1.02 | S. cerevisiae deletion strains, locus YMR231W, strain pep5, active compounds read low 0.983 | S. cerevisiae deletion strains, locus YMR263W, strain SAP30, active compounds read low 0.984 | S. cerevisiae deletion strains, locus YMR307W, strain GAS1, active compounds read low 1.06 | S. cerevisiae deletion strains, locus YNL067W, strain RPL9B, active compounds read low 0.973 | S. cerevisiae deletion strains, locus YNL071W, strain lat1, active compounds read low 0.987 | S. cerevisiae deletion strains, locus YNL183C, strain NPR1, active compounds read low 1.03 | S. cerevisiae deletion strains, locus YNL209W, strain ssb2, active compounds read low 0.976 | S. cerevisiae deletion strains, locus YNL233W, strain BNI4, active compounds read low 0.97 | S. cerevisiae deletion strains, locus YNL248C, strain rpa49, active compounds read low 0.965 | S. cerevisiae deletion strains, locus YNL250W, strain rad50, active compounds read low 0.996 | S. cerevisiae deletion strains, locus YNL271C, strain bni1, active compounds read low 1.01 | S. cerevisiae deletion strains, locus YNL298W, strain CLA4, active compounds read low 0.999 | S. cerevisiae deletion strains, locus YNL307C, strain MCK1, active compounds read low 1.01 | S. cerevisiae deletion strains, locus YNL322C, strain KRE1 (second series), active compounds read low 0.972 | S. cerevisiae deletion strains, locus YNR049C, strain mso1, active compounds read low 0.965 | S. cerevisiae deletion strains, locus YNR052C, strain pop2, active compounds read low 1 | S. cerevisiae deletion strains, locus YOL006C, strain TOP1, active compounds read low 0.947 | S. cerevisiae deletion strains, locus YOL012C, strain htz1 0.693 | S. cerevisiae deletion strains, locus YOL147C, strain pex11, active compounds read low 1 | S. cerevisiae deletion strains, locus YOR001W, strain rrp6, active compounds read low 0.961 | S. cerevisiae deletion strains, locus YOR061W, strain CKA2, active compounds read low 1 | S. cerevisiae deletion strains, locus YOR069W, strain VPS5, active compounds read low 1.01 | S. cerevisiae deletion strains, locus YOR070C, strain gyp1, active compounds read low 0.992 | S. cerevisiae deletion strains, locus YOR080W, strain dia2, active compounds read low 0.98 | S. cerevisiae deletion strains, locus YOR083W, strain WHI5, active compounds read low 0.979 | S. cerevisiae deletion strains, locus YOR106W, strain vam3, active compounds read low 0.978 | S. cerevisiae deletion strains, locus YOR136W, strain idh2, active compounds read low 0.991 | S. cerevisiae deletion strains, locus YOR144C, strain elg1, active compounds read low 0.995 | S. cerevisiae deletion strains, locus YOR184W, strain ser1, active compounds read low 0.999 | S. cerevisiae deletion strains, locus YOR231W, strain MKK1, active compounds read low 1.03 | S. cerevisiae deletion strains, locus YOR265W, strain rbl2, active compounds read low 0.982 | S. cerevisiae deletion strains, locus YOR270C, strain vph1, active compounds read low 0.989 | S. cerevisiae deletion strains, locus YOR290C, strain snf2, active compounds read low 0.94 | S. cerevisiae deletion strains, locus YOR316C, strain cot1, active compounds read low 1 | S. cerevisiae deletion strains, locus YPL051W, strain arl3, active compounds read low 0.979 | S. cerevisiae deletion strains, locus YPL055C, strain LGE1, active compounds read low 0.915 | S. cerevisiae deletion strains, locus YPL078C, strain atp4, active compounds read low 0.975 | S. cerevisiae deletion strains, locus YPL106C, strain sse1, active compounds read low 0.951 | S. cerevisiae deletion strains, locus YPL240C, strain hsp82, active compounds read low 0.966 | S. cerevisiae deletion strains, locus YPL241C, strain CIN2, active compounds read low 1 | S. cerevisiae deletion strains, locus YPL256C, strain CLN2, active compounds read low 1.1 | S. cerevisiae deletion strains, locus YPR119W, strain clb2, active compounds read low 0.997 | S. cerevisiae deletion strains, locus YPR141C, strain kar3, active compounds read low 1 | S. cerevisiae deletion strains, locus YPR163C, strain tif3, active compounds read low 1 | S. cerevisiae deletion strains, locus YPR167C, strain met16, active compounds read low 1.01 | S. cerevisiae deletion strains, strain wtn01, active compounds read low 1 | S. cerevisiae strains, strain wild type, active compounds read low 1
